# Rows were chosen to be rich in hits. Some 4.8% of all compounds tested hit in one or more screens of this group.
# HIF activator: HIF pathway transcriptional activation | AID 1910 | activation, % at 7.5 µM (by protocol) | 300,000 compounds, 0.32% hits | U2OS HRE-luciferase reporter, luminescence; normalized: DMSO 0%, desferrioxamine 100%;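 active = mean activation of at least 10% of the iron chelator positive control signal, with at least half of replicates also reaching 10%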
# SUMO Mot1 rescue: blocks SUMOylation pathway, rescuing yeast Mot1-301 growth; S. cerevisiae Mot1-301 growth rescue, ATP luminescence, 38.5C; percent above DMSO median, 100 means doubled; growth rescue, % at 18.8 µM; 320,000 compounds, 1% hits; AID 2716;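 active = every valid replicate shows activation above 250% relative to neutral control wells; inactive = the rest, any valid replicate at or below 250%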
# ALR H2O2 inh: human ALR oxidase inhibition via reduced H2O2 | P55789 | purified ALR, DTT oxidation, H2O2 HRP-luminol luminescence | inhibition, % (no concentration beside the values) | 290,000 compounds, 3.8% hits;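 active = mean replicate inhibition above about 79%, with every replicate also reaching it, limit read from the data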
# Target sequence (P55789 whole entry, looked up): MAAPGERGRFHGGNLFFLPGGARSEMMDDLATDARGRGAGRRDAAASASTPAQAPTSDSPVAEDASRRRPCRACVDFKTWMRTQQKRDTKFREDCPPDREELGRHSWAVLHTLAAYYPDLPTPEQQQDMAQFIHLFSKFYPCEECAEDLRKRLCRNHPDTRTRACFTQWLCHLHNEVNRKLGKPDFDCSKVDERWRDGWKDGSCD
# AI-2 QS modul: Vibrio harveyi AI-2 quorum sensing modulation. Vibrio harveyi JMH597 AI-2 luminescence/OD600 ratio, 9 h; active compounds read low; strain lacks LuxN and CqsS sensors; 0 = neutral-control median. 300,000 compounds, 0.4% hits. activity change, % at 7.5 µM; in the data active = activity change below about -75%, passing the limit was not always enough;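 note: luminescence divided by OD600 gain over 9 h not by final OD600 alone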
# Numbers stand for hits; 0 = inactive; ? = inconclusive; - = not tested or not shown.
SMILES,HIF activator,SUMO Mot1 rescue,ALR H2O2 inh,AI-2 QS modul
Cc1ccc2nc(-c3ccccc3N)[nH]c2c1,0,0,0,0
CC(=O)Nc1cccc(NC(=O)CSc2ncc(-c3ccccc3)[nH]2)c1,0,-,98.6,0
COc1ccc(N2CCN(C(c3cccs3)C(C)NS(=O)(=O)c3ccccc3)CC2)cc1 (stereo unspecified),0,0,0,0
Cc1ccc(NC(=O)CN2C(=O)C(=O)N(C3CCCC3)C2=O)c(Cl)c1,-,0,-,-
COc1ccc(CCC(=O)NCC(=O)OCc2ccccc2)cc1,0,0,0,0
COC(=O)c1ccc(CSc2nc3sc(C(=O)O)c(C)c3c(=O)[nH]2)cc1,0,0,0,0
Nc1ccc(-c2nc3c(Cl)c(N)ccc3[nH]2)cc1,0,0,98,0
CN(Cc1nccs1)C(=O)C1CCC(=O)N(CCc2ccc(Cl)cc2)C1 (stereo unspecified),0,0,0,0
O=C(CC(Sc1ccc(Br)cc1)C(=O)O)c1ccc(Br)cc1 (stereo unspecified),0,0,-,?
CCN1CCn2c3c(c4cc(C)ccc42)CCCC31 (stereo unspecified),0,0,98.3,0
CCNS(=O)(=O)c1ccc(NC(=S)NCc2ccco2)cc1,0,0,-,0
CC(=O)Nc1c([N+](=O)[O-])cc(C)c(Cl)c1[N+](=O)[O-],13,0,0,0
COc1ccc(/C=C(/C(=O)c2ccc(Cl)cc2Cl)n2cncn2)cc1,0,-,95,0
Cc1cccc(N2CCN(S(=O)(=O)c3cc(-c4cc(C)no4)ccc3C)CC2C)c1 (stereo unspecified),0,0,0,0
CCCCN1CC(=O)N2[C@H](c3ccc(OC)cc3)[C@@H]3C(=O)N(CC)C(=O)[C@@H]3[C@]2(Cc2ccccc2)C1=O,0,0,0,0
CCNS(=O)(=O)c1ccc(CCC(=O)N2CCN(C(=O)OCC)CC2)cc1,0,0,0,0
O=C1/C(=C\c2ccc(O)c(O)c2)N=C2CCCCCN12,0,-,99,0
CN(C)c1cccc(C(=O)Nc2ccc(N3CCOCC3)cc2)c1,0,0,91,0
COc1ccc(CNC(=O)C(=O)NCCC2CCCCN2S(=O)(=O)c2cccs2)cc1 (stereo unspecified),0,0,0,0
COc1ccc(NC(=O)COC(=O)C2CC2)cc1S(=O)(=O)N1CCCCC1,-,0,0,-
O=C(NCc1ccncc1)C1=NN(c2ccccc2)C(=O)CC1,0,0,94,0
CCOC(=O)c1ccc(NC(=O)CSc2nc3c(c(=O)n2CC)SC(C)C3)cc1 (stereo unspecified),0,0,98.6,0
S=c1[nH]cc(-c2ccccc2)[nH]1,0,0,98.7,0
CCCc1nc(SCC(=O)N2CCCCCC2)c2c(=O)n(C)c(=O)n(C)c2n1,0,0,0,0
COc1cc([C@H]2[C@@H]3CCCC[C@]3(O)CCN2CC(=O)Nc2ccc(C)cc2)ccc1O,0,0,0,0
SMILES,HIF activator,SUMO Mot1 rescue,ALR H2O2 inh,AI-2 QS modul
Cc1ccc(/C=N/NC(=O)c2nnn(-c3nonc3N)c2-c2cccs2)cc1,0,0,0,0
COc1ccc(C(=O)/C=C/c2ccsc2)cc1CSCC(=O)O,0,0,99,0
O=C(/C=C/c1ccccc1O)c1ccco1,0,0,-,0
CCCN1/C(=C2/SC(=S)N(CC)C2=O)C=Cc2ccccc21,0,0,0,0
CCn1c(-c2ccc([N+](=O)[O-])cc2)n[nH]c1=S,0,0,0,0
O=C(c1ccc(S(=O)(=O)N2CCCCC2)cc1)N1CCCC(C(F)(F)F)C1 (stereo unspecified),0,0,0,0
COc1cccc(N2CCN(C(=O)c3cc4c(=O)n(Cc5ccccc5)ccc4nc3C)CC2)c1,0,0,0,0
COc1cc(OC)cc(C(=O)N2CCN=C2SCc2cccnc2)c1,-,0,100,0
COc1ccc(N2CCN(c3ccc(NC(=O)NN)cc3)CC2)cc1,0,0,0,0
Cc1cc2nc(-c3ccc(SCC(=O)NC(C)C)nc3)[nH]c2cc1C,0,0,0,0
CCN(CC)c1ccc(CNCc2cccs2)cc1,0,0,99,0
CC(NC(=O)COC(=O)CN1C(=O)c2ccccc2C1=O)c1ccccc1 (stereo unspecified),-,0,0,-
Cc1cccc(NC(=O)C2CCCN(c3ncnc4c3nc3n4CCCCC3)C2)n1 (stereo unspecified),0,0,0,0
CC(C)[C@H]1COCCS(=O)(=O)N1Cc1cccc(Cl)c1,0,0,0,0
O=S(=O)(/N=C(\Sc1ccccc1)c1ccccc1)c1ccc(Cl)cc1,0,0,0,0
COc1cccc(-c2nc(CS(=O)(=O)CC(=O)NCCc3cc(OC)ccc3OC)c(C)o2)c1,0,0,99,0
Cc1cc2nc(-c3ccc(SCc4ccc(C(=O)O)cc4)nc3)[nH]c2cc1C,0,0,98.7,0
Nc1nc(SCC(=O)N2CCN(c3ccc(F)cc3)CC2)n[nH]1,-,0,94,-
CCC(=O)NC(c1ccco1)c1cc(Cl)c2ccccc2c1O (stereo unspecified),-,0,0,-
Cc1ccc(-c2sc(-c3cccnc3)nc2CC(=O)O)cc1,0,0,99.0,0
COc1ccc(Nc2c3ccccc3nc3ccccc23)cc1,0,0,100,0
COc1ccc(NC(=O)CNS(=O)(=O)c2ccc3nc(C)sc3c2)c(OC)c1,0,0,99,0
O=C(CSc1nnc(-c2ccco2)c(-c2ccco2)n1)c1ccccc1,0,0,99,0
CC(C)(C)OC(=O)NCc1n[nH]c(=S)n1C1CC1,0,0,86,0
CC1CC(C)CN(CCCNC(=O)C2CCCN(S(=O)(=O)N3CC(C)CC(C)C3)C2)C1 (stereo unspecified),0,0,0,0
SMILES,HIF activator,SUMO Mot1 rescue,ALR H2O2 inh,AI-2 QS modul
O=S1(=O)C[C@@H](O)[C@@H](Nc2ccc(Cl)cc2)C1,0,0,98,0
COc1ccc(N2CCN(c3ccc4nnc(CCC(=O)Nc5ccc(C)cc5)n4n3)CC2)cc1,0,0,92,0
CC(NC(=O)CCn1c(=S)[nH]c2ccsc2c1=O)c1ccccc1 (stereo unspecified),0,0,94.7,-
O=C(Nc1nc2c(F)cc(F)cc2s1)c1ccccn1,10,0,0,0
COC(=O)c1cc(NC(=O)c2ccc([N+](=O)[O-])cc2)c(=O)oc1C,0,974.8,0,0
Cc1ccc(NC(=O)N2CCC(NC(=O)c3cccc(C)c3)CC2)cc1,150.5,0,0,0
COc1ccccc1-c1coc2c(CN3CCC(C)CC3)c(O)ccc2c1=O,0,0,0,0
COc1ccc(N2C(=O)/C(=C/N(C)C)NC2=S)cc1,0,0,0,0
c1ccc2c(NCCc3c[nH]c4ccccc34)c3ccccc3nc2c1,13,0,0,0
O=C1NN(c2ccc(Cl)c(Cl)c2)C(=O)/C1=C/c1ccc(-c2ccccc2C(=O)O)o1,0,0,99,0
COc1cc(-c2nc3cnccn3c2Nc2ccc3c(c2)OCCO3)ccc1O,0,0,98.7,0

# Assay outcomes: PubChem BioAssay, Broad Institute
